Assay results reported in PubChem BioAssay AID624111 (Johns Hopkins Ion Channel Center, 2012).
In all, about 4,000 compounds went through this assay and about 60 (2%) were called active.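 How the source made its calls: active means duplicate-averaged calcium fluorescence ratio at least three times the standard deviation of buffer wells, a nonspecific response in parental cells; inactive means the rest.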 This excerpt belongs to a sample that is enriched for actives.

assay: calcium flux effects in cells lacking MrgX1 – parental HEK293 cells, Fluo-4 calcium flux, counter-screen for MrgX1 antagonist project, confirmation (AID 624111); conditions: parental HEK293, Fluo-4 calcium fluorescence, FDSS; at 10 µM

Q: For `O=C(O)CSC(NC(=O)c1cccnc1)(C(F)(F)F)C(F)(F)F`, which fluorescence ratio F(max-min)/F0 is on record?
A: Its fluorescence ratio F(max-min)/F0 is “inactive”.

Q: Which fluorescence ratio F(max-min)/F0 does the source give for `CCOC(=O)c1c(NC(=O)CNC2CCCc3ccccc32)sc(C(N)=O)c1C` (stereo unspecified) here?
A: Its fluorescence ratio F(max-min)/F0 is “inactive”.

Q: For `O=C(COC(=O)c1ccc(NS(=O)(=O)c2cccs2)cc1O)Nc1ccc(F)cc1`, which fluorescence ratio F(max-min)/F0 is on record?
A: The fluorescence ratio F(max-min)/F0 was “inactive”.

Q: For `Cc1ccc(Cc2cnc(N)s2)o1`, which fluorescence ratio F(max-min)/F0 is on record?
A: Its fluorescence ratio F(max-min)/F0 is “inactive”.

Q: With `Cc1cc(=O)oc2cc(NC(=O)C3CC(=O)N(Cc4ccccc4)C3)ccc12` (stereo unspecified) as the molecule, how does the fluorescence ratio F(max-min)/F0 read?
A: The fluorescence ratio F(max-min)/F0 was “inactive”.

Q: Which fluorescence ratio F(max-min)/F0 does the source give for `Cc1nonc1C1CCCN1Cc1nc(-c2ccc(F)cc2F)oc1C` (stereo unspecified) here?
A: The fluorescence ratio F(max-min)/F0 was “inactive”.

Q: For `CCOC(=O)c1c(NC(=O)CSc2cn(CC)c3ccccc23)sc2c1CCC2`, which fluorescence ratio F(max-min)/F0 is on record?
A: The fluorescence ratio F(max-min)/F0 was “inactive”.

Q: With `CC1CCCCN1S(=O)(=O)c1ccc(C(=O)Nc2nnc(-c3cccs3)o2)cc1` (stereo unspecified) as the molecule, how does the fluorescence ratio F(max-min)/F0 read?
A: Its fluorescence ratio F(max-min)/F0 is “inactive”.

Q: With `Brc1ccccc1C1Nc2cccc3cccc(c23)N1` as the molecule, how does the fluorescence ratio F(max-min)/F0 read?
A: Its fluorescence ratio F(max-min)/F0 is “inactive”.

Q: For `CCc1ccc2nc3sc(C(=O)Nc4nnc(CC)s4)c(N)c3cc2c1`, which fluorescence ratio F(max-min)/F0 is on record?
A: The fluorescence ratio F(max-min)/F0 was 0.589 (active).

Q: Which fluorescence ratio F(max-min)/F0 does the source give for `CCOC(=O)Nc1ccc2c(c1)N(C(=O)CCN1CCN(CCO)CC1)c1ccccc1CC2` here?
A: Its fluorescence ratio F(max-min)/F0 is “inactive”.

Q: Which fluorescence ratio F(max-min)/F0 does the source give for `N=C(N)SCc1cccc2ccccc12` here?
A: Its fluorescence ratio F(max-min)/F0 is “inactive”.

Q: With `Cc1c(C(=O)N2CCN(c3ccc(F)cc3)CC2)oc2c1C(=O)CCC2` as the molecule, how does the fluorescence ratio F(max-min)/F0 read?
A: Its fluorescence ratio F(max-min)/F0 is “inactive”.

Q: Which fluorescence ratio F(max-min)/F0 does the source give for `Cc1nc2ccccc2cc1OCc1ccc(F)cc1` here?
A: The fluorescence ratio F(max-min)/F0 was “inactive”.

Q: Which fluorescence ratio F(max-min)/F0 does the source give for `O=C(Nc1ccccc1N1CCOCC1)c1csc2c1CCCC2` here?
A: Its fluorescence ratio F(max-min)/F0 is “inactive”.

Q: Which fluorescence ratio F(max-min)/F0 does the source give for `Cc1ccc(S(=O)(=O)N(C)c2nc3ccccc3n3c(C(C)C)nnc23)cc1` here?
A: Its fluorescence ratio F(max-min)/F0 is “inactive”.

Q: For `O=C1C(=O)N(CC2COc3ccccc3O2)c2ccccc21` (stereo unspecified), which fluorescence ratio F(max-min)/F0 is on record?
A: The fluorescence ratio F(max-min)/F0 was “inactive”.

Q: For `COc1cc(C(F)(F)F)nc2c(Br)c(C(C)(C)C)nn12`, which fluorescence ratio F(max-min)/F0 is on record?
A: Its fluorescence ratio F(max-min)/F0 is “inactive”.

Q: Which fluorescence ratio F(max-min)/F0 does the source give for `O=C(Nc1ccccc1N1CCCCC1)c1ccc2nccnc2c1` here?
A: Its fluorescence ratio F(max-min)/F0 is “inactive”.

Q: Which fluorescence ratio F(max-min)/F0 does the source give for `O=C(Nc1nc2c(F)cc(F)cc2s1)C1COc2ccccc2O1` (stereo unspecified) here?
A: Its fluorescence ratio F(max-min)/F0 is “inactive”.

Q: For `CC(C)CC(=O)N/C(N)=N/c1nc2ccccc2s1`, which fluorescence ratio F(max-min)/F0 is on record?
A: The fluorescence ratio F(max-min)/F0 was “inactive”.

Q: For `O=C1CCCN1CCCNC(=S)Nc1ccc(F)c(Cl)c1`, which fluorescence ratio F(max-min)/F0 is on record?
A: The fluorescence ratio F(max-min)/F0 was “inactive”.

Q: With `CCOc1ccc(C2=CC(c3ccccc3)n3ncnc3N2)cc1` (stereo unspecified) as the molecule, how does the fluorescence ratio F(max-min)/F0 read?
A: The fluorescence ratio F(max-min)/F0 was “inactive”.

Q: With `COCC(C)NC(=O)c1ccc(Cl)c(Cl)c1` (stereo unspecified) as the molecule, how does the fluorescence ratio F(max-min)/F0 read?
A: The fluorescence ratio F(max-min)/F0 was “inactive”.

Q: For `CC1CCN(S(=O)(=O)c2nnc(NC(=O)COc3ccccc3F)s2)CC1`, which fluorescence ratio F(max-min)/F0 is on record?
A: The fluorescence ratio F(max-min)/F0 was “inactive”.

Q: Which fluorescence ratio F(max-min)/F0 does the source give for `O=C(Nc1nnc(-c2ccccc2)o1)c1cc(-c2cccs2)nc2ccccc12` here?
A: The fluorescence ratio F(max-min)/F0 was “inactive”.

Q: Which fluorescence ratio F(max-min)/F0 does the source give for `COc1ccc(OC)c(Nc2nc3ccccc3n3cnnc23)c1` here?
A: Its fluorescence ratio F(max-min)/F0 is “inactive”.

Q: For `O=S(=O)(c1ccc2ccccc2c1)N1CCN(S(=O)(=O)N2CCOCC2)CC1`, which fluorescence ratio F(max-min)/F0 is on record?
A: The fluorescence ratio F(max-min)/F0 was “inactive”.

Q: Which fluorescence ratio F(max-min)/F0 does the source give for `CC(C)CC(=O)NC(=S)NNC(=O)c1cccc([N+](=O)[O-])c1` here?
A: Its fluorescence ratio F(max-min)/F0 is “inactive”.

Q: With `CCN(C(=O)CSc1nnc2ccccn12)C1CCS(=O)(=O)C1` (stereo unspecified) as the molecule, how does the fluorescence ratio F(max-min)/F0 read?
A: Its fluorescence ratio F(max-min)/F0 is “inactive”.

Q: Which fluorescence ratio F(max-min)/F0 does the source give for `Cc1c(C(=O)N2CCCc3ccccc32)sc2nc(-c3ccccc3)cn12` here?
A: The fluorescence ratio F(max-min)/F0 was “inactive”.

Q: With `COc1cccc(-c2cnc(OC(C)(C)C)nc2OC(C)(C)C)c1` as the molecule, how does the fluorescence ratio F(max-min)/F0 read?
A: Its fluorescence ratio F(max-min)/F0 is “inactive”.

Q: For `CC(C)(C)Nc1c(-c2cccs2)nc2ccccn12`, which fluorescence ratio F(max-min)/F0 is on record?
A: Its fluorescence ratio F(max-min)/F0 is “inactive”.

Q: For `O=c1c2cc(Br)ccc2nc(-c2cccc(Cl)c2)n1O`, which fluorescence ratio F(max-min)/F0 is on record?
A: Its fluorescence ratio F(max-min)/F0 is “inactive”.

Q: With `O=C(c1cccc(S(=O)(=O)Nc2ccccc2Cl)c1)N1CCN(C(=O)c2ccco2)CC1` as the molecule, how does the fluorescence ratio F(max-min)/F0 read?
A: Its fluorescence ratio F(max-min)/F0 is “inactive”.

Q: For `COc1ccc(C(=O)NC(=S)NNC(=O)CCc2ccccc2)cc1`, which fluorescence ratio F(max-min)/F0 is on record?
A: Its fluorescence ratio F(max-min)/F0 is “inactive”.

Q: Which fluorescence ratio F(max-min)/F0 does the source give for `O=C(Oc1ccc(C(=S)N2CCOCC2)cc1)c1ccc(F)cc1` here?
A: The fluorescence ratio F(max-min)/F0 was “inactive”.

Q: For `CC(C)CNc1ncnc2c1cnn2Cc1ccc(Cl)cc1`, which fluorescence ratio F(max-min)/F0 is on record?
A: The fluorescence ratio F(max-min)/F0 was “inactive”.

Q: For `Clc1ccc(-c2nc3ccccn3c2CN2CCSCC2)cc1`, which fluorescence ratio F(max-min)/F0 is on record?
A: Its fluorescence ratio F(max-min)/F0 is “inactive”.

Q: Which fluorescence ratio F(max-min)/F0 does the source give for `O=C1C(Cc2ccc(O)cc2)NC(=S)N1Cc1ccccc1` (stereo unspecified) here?
A: Its fluorescence ratio F(max-min)/F0 is “inactive”.

Q: With `FC(F)(F)c1cc(-c2cccs2)nc(NCc2ccco2)n1` as the molecule, how does the fluorescence ratio F(max-min)/F0 read?
A: The fluorescence ratio F(max-min)/F0 was “inactive”.

Q: With `CCOC(=O)C1=C(O)/C(=C/c2cc(C)n(-c3ccccc3)c2C)N=C1C` as the molecule, how does the fluorescence ratio F(max-min)/F0 read?
A: The fluorescence ratio F(max-min)/F0 was “inactive”.

Q: With `COc1ccc([N+](=O)[O-])cc1NC(=O)COC(=O)/C=C/c1ccco1` as the molecule, how does the fluorescence ratio F(max-min)/F0 read?
A: Its fluorescence ratio F(max-min)/F0 is “inactive”.

Q: With `Cc1nn(-c2ccccc2)c(C)c1NC(=O)COc1ccc(Cl)cc1Cl` as the molecule, how does the fluorescence ratio F(max-min)/F0 read?
A: The fluorescence ratio F(max-min)/F0 was “inactive”.

Q: For `COc1cc2c(cc1O)C(SC)=NC(C)(C)C2`, which fluorescence ratio F(max-min)/F0 is on record?
A: The fluorescence ratio F(max-min)/F0 was “inactive”.

Q: Which fluorescence ratio F(max-min)/F0 does the source give for `COc1ccc(Nc2nc(-c3cccnc3)nc3ccccc23)cn1` here?
A: Its fluorescence ratio F(max-min)/F0 is “inactive”.

Q: With `COc1ccc(C(=O)NNC(=S)NC(=O)c2ccccc2)cc1` as the molecule, how does the fluorescence ratio F(max-min)/F0 read?
A: Its fluorescence ratio F(max-min)/F0 is “inactive”.

Q: For `O=C(Nc1ccc(Cl)cc1)Nc1ccc(Oc2cccnc2)nc1`, which fluorescence ratio F(max-min)/F0 is on record?
A: The fluorescence ratio F(max-min)/F0 was “inactive”.

Q: For `COCc1nnc(NC(=O)c2ccc3c(c2)OCO3)s1`, which fluorescence ratio F(max-min)/F0 is on record?
A: The fluorescence ratio F(max-min)/F0 was “inactive”.

Q: With `Cc1ccc(CS(=O)(=O)c2ncc(Cl)c(C(=O)Nc3nnc(C)s3)n2)cc1` as the molecule, how does the fluorescence ratio F(max-min)/F0 read?
A: Its fluorescence ratio F(max-min)/F0 is “inactive”.

Q: With `COc1ccc(C(=O)NC(=S)NC2CCCCC2)cc1` as the molecule, how does the fluorescence ratio F(max-min)/F0 read?
A: Its fluorescence ratio F(max-min)/F0 is “inactive”.

Q: Which fluorescence ratio F(max-min)/F0 does the source give for `CCN(CC)c1ccc(C2C3CCCCC3(O)CCN2CC(=O)Nc2ccccc2)cc1` (stereo unspecified) here?
A: The fluorescence ratio F(max-min)/F0 was “inactive”.

Q: For `FC(F)Oc1ccc(NC(=S)NCc2ccco2)cc1Cl`, which fluorescence ratio F(max-min)/F0 is on record?
A: The fluorescence ratio F(max-min)/F0 was “inactive”.

Q: Which fluorescence ratio F(max-min)/F0 does the source give for `O=C(Nc1ccccc1)c1nnsc1S(=O)(=O)c1ccc(Cl)cc1` here?
A: The fluorescence ratio F(max-min)/F0 was “inactive”.

Q: With `c1ccc(-c2[nH]ncc2-c2nc3ccccc3[nH]2)cc1` as the molecule, how does the fluorescence ratio F(max-min)/F0 read?
A: Its fluorescence ratio F(max-min)/F0 is “inactive”.

Q: For `CCCc1nc2c(c(=O)c3ccccc3n2C)c(=O)n1C1CCCCCC1`, which fluorescence ratio F(max-min)/F0 is on record?
A: Its fluorescence ratio F(max-min)/F0 is “inactive”.
